Compounds with a hit are over-represented: about 3.4% of the library has one in this group of screens.
GPR151 activ: activators of human GPR151, primary screen, cell-based, PathHunter beta-arrestin, luminescence; PathHunter beta-arrestin GPR151 cells; AID 1508602, 2020; 1% of 650,000 active; activation, % at 11.2 µM; in the data active means activation above about 4.9%;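 further: 0% = median of compound wells and 100% = cells with positive control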
MITF primary: MITF inhibitors, primary screen, biochemical, AlphaScreen, human; 0.91% of 650,000 active; inhibition, % at 2.6 µM; AlphaScreen MITF homodimerization, bead proximity signal; Microphthalmia-associated transcription factor (Homo sapiens), O75030; in the data active means inhibition above about 50%;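 further: 0% = vehicle wells with protein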
Target sequence (O75030 whole entry, looked up): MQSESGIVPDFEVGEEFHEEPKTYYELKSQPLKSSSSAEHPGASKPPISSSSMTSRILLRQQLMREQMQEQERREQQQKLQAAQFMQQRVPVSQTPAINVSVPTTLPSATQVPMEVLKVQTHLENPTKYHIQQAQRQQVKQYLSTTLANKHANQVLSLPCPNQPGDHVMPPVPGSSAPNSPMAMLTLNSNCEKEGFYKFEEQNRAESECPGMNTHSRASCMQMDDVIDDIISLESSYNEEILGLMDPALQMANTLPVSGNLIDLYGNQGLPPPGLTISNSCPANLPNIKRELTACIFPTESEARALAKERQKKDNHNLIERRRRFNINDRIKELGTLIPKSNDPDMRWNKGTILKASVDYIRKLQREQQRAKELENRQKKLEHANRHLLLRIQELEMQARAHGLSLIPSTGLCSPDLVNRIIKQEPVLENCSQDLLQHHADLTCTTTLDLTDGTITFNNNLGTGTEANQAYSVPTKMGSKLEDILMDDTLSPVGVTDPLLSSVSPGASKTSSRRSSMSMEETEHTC
TEAD-YAP block: TEAD-YAP interaction inhibition, primary screen, TEAD-YAP interaction inhibitor project, luminescence, HEK-TIYL cells; TEAD-Gal4/YAP UAS-luciferase luminescence; inhibition, % at 9.12 µM; 1.4% of 640,000 active; in the data active means inhibition above about 32%;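 further: 0% = median of test compound wells and 100% = reference inhibitor wells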
FBW7 act: FBW7 E3 ligase activators, primary screen, biochemical, AlphaScreen, human. F-box/WD repeat-containing protein 7 (Homo sapiens), Q969H0. AlphaScreen FBW7–phospho-cyclin E peptide binding, activator screen. normalized activity (activation), % at 26.1 µM. 0.13% of 650,000 active. AID 1259310, 2017; in the data active means normalized activity above about 1.9%;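 further: purified mutant Fbw7 with reduced substrate affinity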
GPR151 conf act: GPR151 activators, triplicate retest, confirmation, cell-based, PathHunter beta-arrestin, luminescence; shares compounds with GPR151 activ; GPR151 PathHunter beta-arrestin cells, 90 min; % of EA-reagent control over plate median; 6,700 tested, under 10 active; activation, % at 11.2 µM;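 active means mean percent activation across replicates above the confirmation screen cutoff of 4.91%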
GPR119 ag: GPR119 activators in beta-arrestin cells, counter-screen for GPR151 activator project, cell-based, PathHunter beta-arrestin, luminescence, triplicate. shares compounds with GPR151 activ. 90 min; 0 = compound-well median, 100 = enzyme-acceptor control. activation, % at 11.2 µM. 0.3% of 6,700 active. AID 1508611, 2020;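 active means mean percent activation in the counterscreen above 29.09%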;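 further: counterscreen on off-target GPR119 to flag nonselective hits from the GPR151 activator screen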
* hit, by the source's call; / = not tested or not shown.

SMILES | GPR151 activ | MITF primary | TEAD-YAP block | FBW7 act | GPR151 conf act | GPR119 ag
C=CCOC(=O)CCN1C(=O)c2ccccc2C1=O | 20* | 4 | -4 | 0 | -1 | -10
CCC(CO)NCc1ccc(OCC(N)=O)cc1 (stereo unspecified) | 0 | 0 | 13 | 0 | / | /
CN(C)C(C(=O)NC1CCCC1)c1ccc(Cl)cc1 (stereo unspecified) | 6.0* | -4 | 3 | 0 | -1 | -3
Cc1nc(NCCO)c2c3c(sc2n1)CCC3 | 0 | 4 | 10 | 0 | / | /
Cc1cc(NC(=O)c2ccc(C)s2)n(-c2nc3ccccc3[nH]2)n1 | 5.3* | 3 | 0 | 0 | 0 | 2
CC(NC(=O)CSc1nc2ccccc2c(=O)n1CCCO)c1ccccc1 (stereo unspecified) | 6.5* | 9 | 6 | 0 | 0 | -2
C/C(=N\Nc1cc(N2CCOCC2)nc(C)n1)c1cccc([N+](=O)[O-])c1 | 5.2* | 9 | -9 | 0 | 1 | 4
CS(=O)(=O)N(CC(=O)NC1CCCC1)c1ccc(F)c(Cl)c1 | 0 | -1 | 7 | 0 | / | /
COc1ccc(/C=C(\NC(=O)c2ccccc2)C(=O)NN)c(OC)c1 | 0 | -13 | -1 | 0 | / | /
COc1ccc(C2CC(c3ccc(OC(F)F)cc3)n3ncnc3N2)cc1 (stereo unspecified) | 7.4* | -22 | -1 | 0 | 1 | 4
N#C/C(=C/c1ccccc1[N+](=O)[O-])c1ccc2c(c1)OCO2 | 5.7* | 6 | -8 | 0 | 0 | -13
Cc1nn(-c2ccccn2)c2c1C(=O)CC(C)(C)C2Br (stereo unspecified) | 5.8* | 16 | 4 | 0 | -1 | -8
CC(=O)NS(=O)(=O)c1ccc(NC(=O)COc2ccc([N+](=O)[O-])cc2)cc1 | 6.1* | 0 | 14 | 0 | 0 | 1
Cc1cccc(NC(=O)C(Cc2c[nH]c3ccccc23)NC(=O)C(c2ccccc2)c2ccccc2)c1C (stereo unspecified) | 1 | 3 | 3 | 0 | / | /
CCC(=O)Nc1c2c(nc3c1CCC3)CCCC2 | -1 | 8 | -3 | 0 | / | /
O=C1C(=O)N(CCN2CCOCC2)C(c2ccco2)/C1=C(/O)c1ccc(F)cc1 (stereo unspecified) | 6.7* | 9 | 10 | 0 | -1 | 6
CN(CCc1ccccc1)C1CCCN(C(=O)c2ccc(=O)n(C)n2)C1 (stereo unspecified) | 0 | -2 | 0 | 0 | / | /
COc1cc(CNC(=O)Cn2nc(C(F)(F)F)c(Br)c2C)cc(OC)c1 | 0 | 20 | 3 | 0 | / | /
Nc1ccc(NS(=O)(=O)c2ccc3c(c2)OCCCO3)cc1 | 6.5* | 18 | 0 | 0 | -1 | 0
CCOC(=O)c1cnn(-c2ccccc2Cl)c1CNCc1c(C)nn(C)c1C | -1 | -26 | -2 | 0 | / | /
CCOCCn1c(=NC(=O)c2ccco2)sc2cc(C)ccc21 | 5.8* | -7 | -47 | 0 | 1 | 4
CC(C(=O)NCc1ccccc1)N(c1ccccc1)S(C)(=O)=O (stereo unspecified) | 0 | 5 | -5 | 0 | / | /
NC(=O)COC(=O)CCN1c2ccccc2Sc2ccccc21 | 9.8* | -8 | 16 | -1 | 0 | -13
O=C(Nc1cc(C(F)(F)F)ccc1F)C1CCCC1 | 13* | -3 | -9 | 0 | 1 | 7
CCOc1ccc(CNC(=O)c2cc(=O)[nH]c3ccccc23)cc1 | 5.0* | 4 | -8 | 0 | -1 | -7
SMILES | GPR151 activ | MITF primary | TEAD-YAP block | FBW7 act | GPR151 conf act | GPR119 ag
O=C(C[n+]1ccc2ccccc2c1)c1ccc2c(c1)OCCO2 | 0 | 0 | -16 | 0 | / | /
Cc1ccc2cc3c(nc2c1C)OCCN(C(=O)c1ccco1)C3 | 5.7* | 16 | 6 | 0 | 0 | -5
CCc1ccc(OCC2c3cc(OC)c(OC)cc3CCN2C(=O)c2ccc(OC)cc2)cc1 (stereo unspecified) | 0 | 10 | -2 | 0 | / | /
c1ccc(CN2CCC(c3ccncc3)CC2)nc1 | 0 | 9 | 3 | 0 | / | /
COc1ccc(-c2[nH]nc3c2C(c2c[nH]c4ccccc24)C(C#N)=C(N)O3)cc1OC (stereo unspecified) | 6.4* | 29 | 21 | 0 | 1 | 3
CCOC(=O)c1ccc(NC(=O)C(=O)Nc2ccc3nc4n(c(=O)c3c2)CCCCC4)cc1 | -1 | -2 | 7 | 0 | / | /
CC(=O)Nc1ccc(Nc2nc(Nc3cccc(N(C)C)c3)ncc2C)cc1 | 5.5* | 7 | 8 | 0 | -1 | -12
Cc1cccc(C2=N/C(=C\c3ccc(I)o3)C(=O)O2)c1 | 5.3* | -10 | 8 | 0 | 0 | -1
COc1ccc(OC)c(S(=O)(=O)Nc2ccc(C(=O)O)cc2)c1 | 0 | 0 | 2 | 0 | / | /
CC(C)c1ccccc1NC(=O)c1ccc(C(C)(C)C)cc1 | 0 | 3 | -9 | 0 | / | /
COc1ccc(C2C(C(=O)NCC3COc4ccccc4O3)c3ccccc3C(=O)N2c2ccc(OC)cc2)cc1 (stereo unspecified) | 7.2* | 8 | 8 | 0 | 0 | -8
CCOc1ccc(-c2noc(Cn3c(=O)n(C(C)CC)c(=O)c4ccccc43)n2)cc1OC (stereo unspecified) | 0 | -17 | 3 | 0 | / | /
CC(=O)NCCNC(=O)c1ccc(-c2ccccc2)nc1NCCc1ccccn1 | 5.1* | -10 | 12 | 0 | 0 | -3
CC(CSc1ncccn1)Cn1c(N2CCCC2)nc2c1c(=O)[nH]c(=O)n2C (stereo unspecified) | -1 | 1 | -5 | 0 | / | /
Cc1nc2cnc(-c3ccc(O)cc3)cn2c1NC(=O)CC1CCOCC1 | 12* | 16 | 24 | 0 | 0 | 7
Cc1ccn2cc(-c3cccc(NC(=O)c4ccccc4)c3)nc2c1 | -2 | 6 | -52 | 0 | / | /
O=C1/C(=C\c2ccc(-c3ccc(Cl)cc3)o2)Sc2ccccc21 | 8.4* | 10 | -9 | 0 | 0 | 0
CCN(CC)C(=O)C1CCCN(c2nc(Nc3ccc(NC(C)=O)cc3)c3ncn(CCN4CCCC4=O)c3n2)C1 (stereo unspecified) | 6.4* | -5 | -1 | 0 | 0 | -8
CCN(CC)C(=O)C1CCCN(C(=O)c2cc(COc3ccc4ncccc4c3)on2)C1 (stereo unspecified) | -1 | -8 | 8 | 0 | / | /
Cn1c(-c2ccccc2)c(C(C[N+](=O)[O-])c2ccc(C(F)(F)F)cc2)c2ccccc21 (stereo unspecified) | -1 | -2 | -7 | 0 | / | /
Cc1cccc(N/C(=N\c2nc(C)cc(C)n2)NC(=O)Nc2ccc(Cl)c(Cl)c2)c1 | 2 | 4 | 22 | 0 | / | /
Cc1ccc(CN2C(=O)NC3(CCN(C(=O)C(C)(C)C)CC3)C2=O)cc1 | 1 | -9 | 6 | 0 | / | /

Bioassay records as filed in PubChem.
